Measured values: PubChem BioAssay
Records with an inconclusive call do not appear. Calls of active or inactive are those of the source.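 The calls were made as follows, unless noted: active = normalized viability below 100% at a tested concentration; inactive = the rest.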

Key:
[1] = viability loss in pontine glioma line – cell-based, JHH-DIPG-1, MIPE4.0, CellTiter-Glo, qHTS, dose response (AID 1347062; cut-off not given, nearly all actives have AC50 up to about 27 µM;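 as to AC50: cells exposed to compound for two days before readout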); details: JHH-DIPG-1 viability, CellTiter-Glo ATP luminescence
[2] = growth inhibition of DIPG cells – cell-based, MIPE4.0 library, CellTiter-Glo luminescence, qHTS (AID 1347066; cut-off not given, nearly all actives have AC50 up to about 30 µM;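 also: cells exposed to compound for 48 hours before readout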); details: SU-DIPG-VI viability, CellTiter-Glo ATP luminescence
[3] = viability loss in pontine glioma line – cell-based, SU-DIPG-XIII, MIPE4.0, CellTiter-Glo, qHTS, dose response (AID 1347061; cut-off not given, nearly all actives have AC50 up to about 37 µM;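 also: cells exposed to compound for 48 hours before readout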); details: CellTiter-Glo ATP luminescence
[4] = viability loss in pontine glioma line – cell-based, SU-DIPG-IV, MIPE4.0, CellTiter-Glo, qHTS, dose response (AID 1347063; cut-off not given, nearly all actives have AC50 up to about 30 µM;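 also: compound exposure lasted 48 hours before the viability readout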); details: CellTiter-Glo ATP luminescence
[5] = viability loss in pontine glioma line – cell-based, SU-DIPG-XIII, MIPE5.0, CellTiter-Glo, qHTS, dose response (AID 1347064; cut-off not given, nearly all actives have AC50 up to about 23 µM;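 as to AC50: cells exposed to compound for 48 hours before the viability read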); details: CellTiter-Glo ATP luminescence
[6] = JHH-DIPG-1 glioma cell viability, MIPE5.0 library, CellTiter-Glo luminescence, qHTS (AID 1347067; cut-off not given, nearly all actives have AC50 up to about 26 µM;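 also: cells exposed to compound for 48 hours before readout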); details: JHH-DIPG-1 glioma viability, CellTiter-Glo ATP luminescence
[7] = growth inhibition of DIPG cells – cell-based, MIPE5.0 library, qHTS (AID 1347068; cut-off not given, nearly all actives have IC50 up to about 30 µM;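 as to IC50: cells exposed to compound for 48 hours before viability readout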); details: SU-DIPG-XXV viability
[8] = drug combination growth inhibition, ovarian cancer – cell-based, oncology-focused library, rucaparib conditional, profiling panel (AID 1508598); details: patient-derived ovarian cancer cells, CellTiter-Glo viability, 144 h, stronger effect = lower value
[9] = viability loss with induced miR-34 in A549 – imaging, A549 dox-inducible miR-34, nuclei and caspase counts, primary screen (AID 1347080;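 active = compounds whose cell count with miR-34 switched on is under 0.7 times the count with it off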); details: A549 miR-34 inducible, Hoechst nuclei count, 48 h
[10] = MELAS cybrid and Rieske KO viability enhancers – cell-based, MELAS cybrids, Rieske KO mouse fibroblasts, CellTiter-Glo, primary screen (AID 1508586;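 active = mean z-score across replicates of 1.96 or higher in either the MELAS or the Rieske mutant cell line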;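 also: z relative to plate mean and SD of compound and empty wells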); details: low glucose
[11] = galactose survival enhancers in mitochondrial complex I cybrids – cell-based, galactose medium, ATP luminescence, primary screen (AID 1645843;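 active = z-score of at least 1.8 in each of two replicates, scored against plate mean and spread of sample wells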;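 also: positive z means more ATP and so rescue of galactose-driven cybrid death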); details: complex I mutant cybrid cells, 72 h, stronger effect = higher value
[12] = viability loss in pontine glioma line – cell-based, SU-DIPG-XXV, MIPE5.0, CellTiter-Glo, qHTS, dose response (AID 1347065; cut-off not given, nearly all actives have AC50 up to about 26 µM;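 also: cells exposed to compound for 48 hours before ATP readout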); details: CellTiter-Glo ATP luminescence
[13] = measured here: relative caspase fold change +Dox/-Dox
[14] = measured here: total cells with miR-34 induction, stronger effect = lower value
[15] = measured here: total cells without miR-34 induction
[16] = MELAS cybrid survival, CellTiter-Glo 48 h, stronger effect = higher value
[17] = Rieske KO mouse fibroblast survival, CellTiter-Glo 72 h

C=C[C@H]1CN2CCC1C[C@H]2[C@H](O)c1ccnc2ccccc12 (some centres undefined)
active: AC50 [1] 20.9 µM
inactive: outcome [2]

Cc1c(N)nc([C@H](CC(N)=O)NC[C@@H](N)C(N)=O)nc1C(=O)N[C@H](C(=O)N[C@@H](C)[C@H](O)[C@@H](C)C(=O)N[C@@H](C(=O)NCCc1nc(-c2nc(C(=O)NCCC[S+](C)C)cs2)cs1)[C@@H](C)O)C(O[C@H]1O[C@H](CO)[C@H](O)[C@@H](O)[C@H]1O[C@H]1O[C@H](CO)[C@@H](O)[C@H](OC(N)=O)[C@@H]1O)c1cnc[nH]1 (some centres undefined)
inactive: outcome [3] | outcome [1] | outcome [5] | outcome [2] | outcome [6] | outcome [7] | viability ([8]; at 0.000305 µM, OCI-C5x cells, with rucaparib 10 µM, 100% = cells with rucaparib alone) 106% | viability ([8]; at 0.000305 µM, OCI-C5x cells, without rucaparib) 102% | viability ([8]; at 0.000305 µM, OCI-P5x cells, with rucaparib 20 µM, 100% = cells with rucaparib alone) 109% | viability ([8]; at 0.000305 µM, OCI-P5x cells, without rucaparib) 102% | viability ([8]; at 0.00122 µM, OCI-C5x cells, with rucaparib 10 µM, 100% = cells with rucaparib alone) 109% | viability ([8]; at 0.00122 µM, OCI-C5x cells, without rucaparib) 107% | viability ([8]; at 0.00122 µM, OCI-P5x cells, with rucaparib 20 µM, 100% = cells with rucaparib alone) 106% | viability ([8]; at 0.00488 µM, OCI-C5x cells, with rucaparib 10 µM, 100% = cells with rucaparib alone) 120% | viability ([8]; at 0.00488 µM, OCI-C5x cells, without rucaparib) 100% | viability ([8]; at 0.0195 µM, OCI-C5x cells, with rucaparib 10 µM, 100% = cells with rucaparib alone) 104% | viability ([8]; at 0.0781 µM, OCI-C5x cells, with rucaparib 10 µM, 100% = cells with rucaparib alone) 103%
active: AC50 [4] 1.87 µM | viability ([8]; at 0.00122 µM, OCI-P5x cells, without rucaparib) 97.2% | viability ([8]; at 0.00488 µM, OCI-P5x cells, with rucaparib 20 µM, 100% = cells with rucaparib alone) 96% | viability ([8]; at 0.00488 µM, OCI-P5x cells, without rucaparib) 94.3% | viability ([8]; at 0.0195 µM, OCI-C5x cells, without rucaparib) 90.7% | viability ([8]; at 0.0195 µM, OCI-P5x cells, with rucaparib 20 µM, 100% = cells with rucaparib alone) 88.2% | viability ([8]; at 0.0195 µM, OCI-P5x cells, without rucaparib) 84.4% | viability ([8]; at 0.0781 µM, OCI-C5x cells, without rucaparib) 95% | viability ([8]; at 0.0781 µM, OCI-P5x cells, with rucaparib 20 µM, 100% = cells with rucaparib alone) 94.6% | viability ([8]; at 0.0781 µM, OCI-P5x cells, without rucaparib) 85.9% | viability ([8]; at 0.313 µM, OCI-C5x cells, with rucaparib 10 µM, 100% = cells with rucaparib alone) 86.7% | viability ([8]; at 0.313 µM, OCI-C5x cells, without rucaparib) 84.5% | viability ([8]; at 0.313 µM, OCI-P5x cells, with rucaparib 20 µM, 100% = cells with rucaparib alone) 76.8% | viability ([8]; at 0.313 µM, OCI-P5x cells, without rucaparib) 57.6% | viability ([8]; at 1.25 µM, OCI-C5x cells, with rucaparib 10 µM, 100% = cells with rucaparib alone) 74.8% | viability ([8]; at 1.25 µM, OCI-C5x cells, without rucaparib) 69.9% | viability ([8]; at 1.25 µM, OCI-P5x cells, with rucaparib 20 µM, 100% = cells with rucaparib alone) 62.8% | viability ([8]; at 1.25 µM, OCI-P5x cells, without rucaparib) 39.3% | viability ([8]; at 5 µM, OCI-C5x cells, with rucaparib 10 µM, 100% = cells with rucaparib alone) 53.8% | viability ([8]; at 5 µM, OCI-C5x cells, without rucaparib) 47.2% | viability ([8]; at 5 µM, OCI-P5x cells, with rucaparib 20 µM, 100% = cells with rucaparib alone) 39.6% | viability ([8]; at 5 µM, OCI-P5x cells, without rucaparib) 21.3%

COc1cccc2c1[C@]13CCN(CC4CC4)[C@H](C2)[C@]1(OC)CCC(=O)C3
inactive: outcome [3] | outcome [1] | outcome [2]

COc1ccc(CC2NCCc3cc(OC)c(OC)cc32)cc1OC (centres undefined)
0.746: fold change [9, 13]
inactive: outcome [3] | outcome [4] | outcome [2] | fold change ([9]; stronger effect = lower value, cell number ratio, induced over uninduced) 0.988 | z-score [10, 16] -0.321
9220: cell count [9, 14]
9330: cell count [9, 15]
0.618: z-score [10, 17]

COc1ccc2c(c1)[C@]13CCCCC1C(C2)N(C)CC3 (some centres undefined)
7550: cell count [9, 14]
inactive: outcome [1] | outcome [4] | outcome [2] | fold change ([9]; stronger effect = lower value) 0.884 | z-score [11] 0.055
8540: cell count [9, 15]
1.91: fold change [9, 13]

CC(C)N[C@@H]1CCn2c(=O)[nH]c3cccc(c32)[C@H]1O
active: AC50 [3] 7.43 µM | AC50 [1] 14.8 µM | AC50 [4] 0.743 µM | AC50 [2] 23.5 µM

CCOC(=O)c1c(/C(C#N)=C\N)c2ccc(Cl)c(Cl)c2n1C
inactive: outcome [3] | outcome [1] | outcome [5] | outcome [2] | outcome [6] | outcome [7]

CC(C)N(CCNC(=O)CN1CCCC1=O)C(C)C
10600: cell count [9, 15]
0.7: z-score [10, 17]
0.862: fold change [9, 13]
9340: cell count [9, 14]
inactive: outcome [3] | outcome [1] | outcome [4] | outcome [2] | fold change ([9]; stronger effect = lower value) 0.88 | z-score [10, 16] -0.352

c1cc2c(cc1[C@H]1OC[C@H]3[C@@H]1CO[C@@H]3c1ccc3c(c1)OCO3)OCO2
inactive: outcome [1] | outcome [2]

CCNC(=O)C[C@@H]1N=C(c2ccc(Cl)cc2)c2cc(OC)ccc2-n2c(C)nnc21
inactive: outcome [2] | outcome [6] | outcome [7]
active: AC50 [1] 7.43 µM

Cc1sc2c(c1C)C(c1ccc(Cl)cc1)=N[C@@H](CC(=O)OC(C)(C)C)c1nnc(C)n1-2
active: AC50 [3] 18.7 µM | AC50 [12] 2.63 µM | AC50 [6] 16.6 µM

CC(C)(C)[C@]1(O)C[C@@H]2OC(=O)C[C@@]23C(=O)O[C@@H]2OC(=O)[C@H](O)C213 (some centres undefined)
inactive: outcome [3] | outcome [1] | outcome [4] | outcome [2]

C[C@@]12OC(=O)[C@]1([C@@H](O)[C@@H]1C=CCCC1)NC(=O)[C@@H]2CCCl
active: AC50 [3] 0.59 µM | AC50 [1] 0.0418 µM | AC50 [4] 0.00935 µM | AC50 [5] 0.0148 µM | AC50 [12] 0.0186 µM | AC50 [2] 0.0235 µM | AC50 [6] 0.0295 µM

CO[C@H]1CCC(O[C@H]2C[C@H]([C@]3(C)CC[C@]4(C[C@H](O)[C@@H](C)[C@@H]([C@@H](C)/C=C(\C)C(=O)[C@H](C)C[C@H](C)C(=O)O)O4)O3)O[C@]3(O[C@@H]([C@H]4O[C@@](O)(CO)[C@H](C)C[C@@H]4C)C[C@@H]3C)[C@@H]2C)O[C@@H]1C (some centres undefined)
active: AC50 [3] 3.32 µM | AC50 [1] 1.48 µM | AC50 [5] 1.66 µM | AC50 [12] 0.742 µM | AC50 [2] 0.526 µM | AC50 [6] 0.742 µM | IC50 [7] 0.934 µM

C[C@](O)(COc1ccc(C#N)cc1)C(=O)Nc1ccc(C#N)c(C(F)(F)F)c1
1.23: fold change [9, 13]
6840: cell count [9, 14]
0.535: z-score [10, 17]
7700: cell count [9, 15]
inactive: outcome [1] | outcome [4] | outcome [5] | outcome [12] | outcome [2] | outcome [7] | fold change ([9]; stronger effect = lower value) 0.889 | z-score [10, 16] -0.434

C[C@@H]1[C@H](O)[C@@H](C)C=CC=CCCC=CC=CC=CC=C[C@H](O[C@H]2O[C@@H](C)[C@H](O)[C@@H](N)[C@H]2O)CC2O[C@](O)(C[C@@H](O)[C@H](O)CC[C@@H](O)C[C@@H](O)C[C@@H](O)CC(=O)O[C@H]1C)C[C@H](O)[C@H]2C(=O)O
inactive: outcome [3] | outcome [1] | outcome [4] | outcome [2]
